Of roughly 7,900 targets only a part is listed; those with a hit were picked by preference. About 0.6% of all pairs of compound and target were hits. Values without a mark were called inactive.

Test in all cases: log2 fold change, soluble protein after heating vs DMSO (PISA); higher = thermal stabilisation; K562 cells, 10 uM, 30 min; active = over 0.2 and 3.5 SD of the protein, either way, in both replicates (recomputed)
Compound in experiment [1]: CC1=C(C=C(C=C1)NC(=O)C2=CC(=CC=C2)C(C)(C)C#N)NC3=CC4=C(C=C3)N=CN(C4=O)C
The gist of the method:
(§1)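 K562 cells at 2×10^6 cells/mL were treated for 30 min with 10 μM compound, and aliquots were heated for 3 min over 48°C-58°C before pooling. Extraction used PBS with 0.5% NP-40 at 4°C, and soluble protein was the supernatant after 21,000xg for 90 min, measured by TMTpro 16plex LC-MS/MS with channel sums equalised. Thermal stability values, relative to control samples and from duplicates, are log2 fold changes.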

Compound in experiment [2]: CC1=C(C=C(C=C1)NC(=O)C2=CC(=CC=C2)N(C)C)NC(=O)C3=CC=C(C=C3)O
The gist of the method:
as §1

Compound in experiment [3]: CC1=CC=C(C=C1)SC2=C3C=C(SC3=CN=C2)C(=O)N
Put shortly: as §1

Compound in experiment [4]: CC1=NC(=CC=C1)C2=C(N=C(N2)C(C)(C)C)C3=CC4=NC=CN=C4C=C3
The gist of the method:
as §1

Compound in the next experiment: CCCCN(Cc1ccc(C(=O)NO)cc1)C(=O)Nc1ccccc1 [Nexturastat A]
Put shortly: as §1

Compound in a further experiment: CCCS(=O)(=O)Nc1ccc(F)c(C(=O)c2c[nH]c3ncc(-c4ccc(Cl)cc4)cc23)c1F [vemurafenib]
Put shortly:
as §1

Compound in experiment [5]: CCCS(=O)(=O)Nc1ccc(F)c(C(=O)c2c[nH]c3ncc(Cl)cc23)c1F
The gist of the method: as §1

Compound in experiment [6]: CCCc1cc(C)[nH]c(=O)c1CNC(=O)c1cc(-c2ccnc(N3CCN(C)CC3)c2)cc2c1cnn2C(C)C
Put shortly: as §1

Compound in the next experiment: CCN(CC)Cc1ccc2cc(COC(=O)Nc3ccc(C(=O)NO)cc3)ccc2c1 [givinostat]
Put shortly:
as §1

Compound in another experiment: CCN(CCCOc1ccc2c(Nc3cc(CC(=O)Nc4cccc(F)c4)[nH]n3)ncnc2c1)CCOP(=O)(O)O [barasertib]
Put shortly:
as §1

Sequence of UniProt P30043 (P30043 whole entry, looked up): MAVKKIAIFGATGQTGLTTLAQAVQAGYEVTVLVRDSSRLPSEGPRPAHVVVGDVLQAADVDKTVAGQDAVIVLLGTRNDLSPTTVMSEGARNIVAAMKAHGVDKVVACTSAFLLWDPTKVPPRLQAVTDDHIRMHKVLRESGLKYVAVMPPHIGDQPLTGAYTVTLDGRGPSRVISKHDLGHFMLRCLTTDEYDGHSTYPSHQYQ
Sequence of UniProt Q9Y6E2 (Q9Y6E2 whole entry, looked up): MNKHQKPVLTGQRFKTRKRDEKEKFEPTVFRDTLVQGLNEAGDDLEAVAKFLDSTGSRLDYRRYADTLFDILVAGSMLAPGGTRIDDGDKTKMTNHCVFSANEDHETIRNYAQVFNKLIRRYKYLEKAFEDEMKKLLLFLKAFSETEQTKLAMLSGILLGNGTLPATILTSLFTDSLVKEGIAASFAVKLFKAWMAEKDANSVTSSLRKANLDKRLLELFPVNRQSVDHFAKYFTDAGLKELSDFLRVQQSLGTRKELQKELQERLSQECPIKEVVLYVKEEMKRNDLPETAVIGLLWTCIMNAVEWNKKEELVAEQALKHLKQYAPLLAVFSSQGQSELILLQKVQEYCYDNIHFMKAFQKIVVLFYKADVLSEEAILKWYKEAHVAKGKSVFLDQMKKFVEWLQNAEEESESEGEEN
Sequence of UniProt P00966 (P00966 whole entry, looked up): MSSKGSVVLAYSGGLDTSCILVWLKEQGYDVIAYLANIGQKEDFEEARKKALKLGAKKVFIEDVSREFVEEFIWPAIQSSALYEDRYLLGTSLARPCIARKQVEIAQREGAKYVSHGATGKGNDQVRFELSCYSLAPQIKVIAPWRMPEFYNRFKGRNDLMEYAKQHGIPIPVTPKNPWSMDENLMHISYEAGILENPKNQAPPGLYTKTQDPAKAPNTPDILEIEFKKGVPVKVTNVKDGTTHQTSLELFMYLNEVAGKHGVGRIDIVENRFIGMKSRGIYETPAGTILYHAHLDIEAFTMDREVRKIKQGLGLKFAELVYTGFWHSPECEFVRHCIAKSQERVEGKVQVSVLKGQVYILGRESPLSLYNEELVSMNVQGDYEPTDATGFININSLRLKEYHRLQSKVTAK
Sequence of UniProt Q00973 (Q00973 whole entry, looked up): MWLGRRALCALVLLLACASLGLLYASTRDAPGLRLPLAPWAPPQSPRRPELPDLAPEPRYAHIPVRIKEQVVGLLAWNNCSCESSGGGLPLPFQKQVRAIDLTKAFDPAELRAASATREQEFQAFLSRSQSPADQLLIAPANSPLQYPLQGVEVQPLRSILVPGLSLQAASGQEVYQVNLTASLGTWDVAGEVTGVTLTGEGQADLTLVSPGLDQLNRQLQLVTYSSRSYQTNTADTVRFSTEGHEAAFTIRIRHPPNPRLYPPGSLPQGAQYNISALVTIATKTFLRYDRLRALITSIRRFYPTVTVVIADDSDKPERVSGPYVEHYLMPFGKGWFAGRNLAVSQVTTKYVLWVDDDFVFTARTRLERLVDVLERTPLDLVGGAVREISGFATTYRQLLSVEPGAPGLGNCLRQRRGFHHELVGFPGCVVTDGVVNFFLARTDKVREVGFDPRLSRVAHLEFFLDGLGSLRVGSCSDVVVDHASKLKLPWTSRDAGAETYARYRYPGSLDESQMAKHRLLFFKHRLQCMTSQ
Sequence of UniProt P55008 (P55008 whole entry, looked up): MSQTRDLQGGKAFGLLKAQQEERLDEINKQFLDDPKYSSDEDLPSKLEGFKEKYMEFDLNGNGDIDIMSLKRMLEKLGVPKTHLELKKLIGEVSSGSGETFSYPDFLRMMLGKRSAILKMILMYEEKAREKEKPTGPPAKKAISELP
Sequence of UniProt Q7L1Q6 (Q7L1Q6 whole entry, looked up): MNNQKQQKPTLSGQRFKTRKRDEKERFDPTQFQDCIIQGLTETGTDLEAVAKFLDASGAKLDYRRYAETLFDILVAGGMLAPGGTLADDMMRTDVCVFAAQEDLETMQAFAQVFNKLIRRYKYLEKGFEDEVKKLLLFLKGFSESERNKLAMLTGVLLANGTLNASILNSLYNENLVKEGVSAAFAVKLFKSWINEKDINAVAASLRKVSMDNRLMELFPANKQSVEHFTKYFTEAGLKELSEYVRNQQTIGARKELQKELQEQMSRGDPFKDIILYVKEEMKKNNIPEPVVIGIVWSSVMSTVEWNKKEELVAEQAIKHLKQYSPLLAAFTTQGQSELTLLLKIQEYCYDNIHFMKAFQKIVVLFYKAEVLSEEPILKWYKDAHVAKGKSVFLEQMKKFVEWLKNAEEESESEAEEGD
Sequence of UniProt Q10589 (Q10589 whole entry, looked up): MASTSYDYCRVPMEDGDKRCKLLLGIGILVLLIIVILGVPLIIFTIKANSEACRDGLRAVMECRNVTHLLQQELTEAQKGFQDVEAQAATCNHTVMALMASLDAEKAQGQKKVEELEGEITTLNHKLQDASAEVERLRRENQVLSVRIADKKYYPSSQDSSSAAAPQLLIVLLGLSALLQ
Sequence of UniProt Q9H845 (Q9H845 whole entry, looked up): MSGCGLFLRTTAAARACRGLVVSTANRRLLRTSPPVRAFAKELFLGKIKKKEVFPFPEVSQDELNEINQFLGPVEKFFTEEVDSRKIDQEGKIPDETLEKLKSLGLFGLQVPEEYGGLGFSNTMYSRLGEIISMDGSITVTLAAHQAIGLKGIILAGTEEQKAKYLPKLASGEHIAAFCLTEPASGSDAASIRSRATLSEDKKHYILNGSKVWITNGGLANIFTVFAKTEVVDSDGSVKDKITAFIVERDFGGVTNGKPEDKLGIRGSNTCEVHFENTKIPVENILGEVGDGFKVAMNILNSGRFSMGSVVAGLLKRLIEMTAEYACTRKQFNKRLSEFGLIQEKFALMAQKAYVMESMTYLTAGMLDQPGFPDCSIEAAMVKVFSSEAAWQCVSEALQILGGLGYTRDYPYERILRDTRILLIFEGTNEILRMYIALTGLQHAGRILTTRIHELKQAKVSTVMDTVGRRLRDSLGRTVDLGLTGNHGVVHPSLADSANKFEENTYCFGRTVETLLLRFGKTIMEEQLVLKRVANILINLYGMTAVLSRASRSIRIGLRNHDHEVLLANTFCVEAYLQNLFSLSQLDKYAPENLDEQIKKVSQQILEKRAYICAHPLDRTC
Sequence of UniProt Q9Y4P1 (Q9Y4P1 whole entry, looked up): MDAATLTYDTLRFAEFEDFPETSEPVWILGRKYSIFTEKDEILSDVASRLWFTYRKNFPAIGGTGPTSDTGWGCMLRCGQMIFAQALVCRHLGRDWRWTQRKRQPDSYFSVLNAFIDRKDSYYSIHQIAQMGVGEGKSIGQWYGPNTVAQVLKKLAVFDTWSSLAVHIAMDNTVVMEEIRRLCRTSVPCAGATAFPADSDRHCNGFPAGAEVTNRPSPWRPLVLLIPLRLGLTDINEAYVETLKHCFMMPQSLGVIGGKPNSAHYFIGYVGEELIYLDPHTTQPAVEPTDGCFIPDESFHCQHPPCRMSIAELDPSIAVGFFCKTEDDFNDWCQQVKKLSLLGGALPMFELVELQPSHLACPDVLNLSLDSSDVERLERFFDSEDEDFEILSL
Sequence of UniProt O14965 (O14965 whole entry, looked up): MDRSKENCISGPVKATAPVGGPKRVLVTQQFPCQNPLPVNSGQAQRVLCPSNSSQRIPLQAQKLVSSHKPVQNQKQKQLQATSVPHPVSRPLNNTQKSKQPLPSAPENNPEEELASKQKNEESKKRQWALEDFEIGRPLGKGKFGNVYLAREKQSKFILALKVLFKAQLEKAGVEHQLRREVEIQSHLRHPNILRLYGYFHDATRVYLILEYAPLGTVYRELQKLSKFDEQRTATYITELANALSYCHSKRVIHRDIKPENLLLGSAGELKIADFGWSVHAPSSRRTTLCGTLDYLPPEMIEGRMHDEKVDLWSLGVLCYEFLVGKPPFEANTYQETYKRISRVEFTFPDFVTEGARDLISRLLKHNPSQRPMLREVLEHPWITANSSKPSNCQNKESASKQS
Sequence of UniProt Q9HC16 (Q9HC16 whole entry, looked up): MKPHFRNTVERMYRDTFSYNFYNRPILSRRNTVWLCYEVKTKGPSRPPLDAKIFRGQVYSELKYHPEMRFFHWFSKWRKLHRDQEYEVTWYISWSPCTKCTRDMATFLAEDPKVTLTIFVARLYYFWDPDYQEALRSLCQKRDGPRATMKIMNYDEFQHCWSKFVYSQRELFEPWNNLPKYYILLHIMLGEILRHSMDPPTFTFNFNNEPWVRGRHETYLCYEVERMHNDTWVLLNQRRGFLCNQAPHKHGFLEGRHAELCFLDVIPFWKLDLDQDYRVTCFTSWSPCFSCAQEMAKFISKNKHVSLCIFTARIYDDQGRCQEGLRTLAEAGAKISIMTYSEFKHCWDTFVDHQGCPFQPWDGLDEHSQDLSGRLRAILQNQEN
Sequence of UniProt P54922 (P54922 whole entry, looked up): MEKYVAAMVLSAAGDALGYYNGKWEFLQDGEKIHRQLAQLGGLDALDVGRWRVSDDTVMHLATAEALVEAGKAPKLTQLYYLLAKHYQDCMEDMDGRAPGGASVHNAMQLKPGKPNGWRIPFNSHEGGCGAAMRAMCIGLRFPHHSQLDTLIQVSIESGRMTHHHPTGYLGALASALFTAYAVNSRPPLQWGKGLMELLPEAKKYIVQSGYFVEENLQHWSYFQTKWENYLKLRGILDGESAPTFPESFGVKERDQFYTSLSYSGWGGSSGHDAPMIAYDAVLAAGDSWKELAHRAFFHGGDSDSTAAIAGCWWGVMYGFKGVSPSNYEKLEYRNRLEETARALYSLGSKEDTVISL
Sequence of UniProt P17707 (P17707 whole entry, looked up): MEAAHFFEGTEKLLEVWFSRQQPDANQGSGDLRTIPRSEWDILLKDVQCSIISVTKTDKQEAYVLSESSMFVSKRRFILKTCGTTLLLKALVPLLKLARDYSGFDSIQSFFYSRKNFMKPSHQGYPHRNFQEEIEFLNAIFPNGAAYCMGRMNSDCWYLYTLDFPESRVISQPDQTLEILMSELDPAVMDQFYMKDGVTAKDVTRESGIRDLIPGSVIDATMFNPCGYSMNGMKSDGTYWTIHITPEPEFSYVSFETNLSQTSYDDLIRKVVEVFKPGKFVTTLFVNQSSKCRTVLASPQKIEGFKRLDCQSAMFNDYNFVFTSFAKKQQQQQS

As for BLVRB (UniProt P30043), the log2 fold change in [1] was 0.094; in experiment [2], -0.023; in experiment [3], -0.025; in [4] it was 0.027; with Nexturastat A it was -0.014; in the experiment with vemurafenib, 0.069. Moreover, the log2 fold change in experiment [5] is 0.063; in [6], 0.037; with givinostat, 0.03; in the experiment with barasertib, 0.025.
APOB (UniProt P04114): the log2 fold change is -0.039 in experiment [1]; 0.134 in experiment [2]; 0.146 in experiment [3]; 0.032 in experiment [4]; -0.049 with Nexturastat A; -0.006 in the experiment with vemurafenib. Further, the log2 fold change in experiment [5] is 0.095; in experiment [6], -0.853 (active); with givinostat it was 0.074; in the experiment with barasertib, -0.012.
Turning to AURKA (UniProt O14965), the log2 fold change in experiment [1] is -0.008; in experiment [2], -0.041; in [3], -0.011; in experiment [4], -0.036; in the experiment with Nexturastat A, 0.096; with vemurafenib it was -0.026. The log2 fold change was 0.006 in experiment [5], 0.01 in experiment [6], 0.257 with givinostat and 0.114 in the experiment with barasertib.
Turning to ACAD9 (UniProt Q9H845), the log2 fold change in experiment [1] is -0.022; in experiment [2], 0.007; in experiment [3] it was 0.007; in [4] it was -0.001; with Nexturastat A, -0.061; with vemurafenib it was 0.053. Further, the log2 fold change in [5] is -0.019; in experiment [6], -0.009; with givinostat, -0.012; with barasertib it was -0.011.
BST2 (UniProt Q10589): the log2 fold change in [1] is 0.059; in [2], 0.014; in [3], -0.003; in experiment [4] it was -0.011; with Nexturastat A it was 0.023; with vemurafenib, 0. Moreover, the log2 fold change in [5] is -0.029; in [6] it was -0.095; in the experiment with givinostat, 0.053; in the experiment with barasertib it was -0.097.
For BZW1 isoform 3 (UniProt Q7L1Q6), the log2 fold change is 0.064 in experiment [1]; -0.014 in experiment [2]; 0.036 in [3]; 0.038 in experiment [4]; 0.016 in the experiment with Nexturastat A; 0.107 in the experiment with vemurafenib. For the same target, the log2 fold change in [5] was 0.126; in [6], 0.105; in the experiment with givinostat it was 0.084; in the experiment with barasertib, 0.06.
As to ATG4B isoform 2 (UniProt Q9Y4P1), the log2 fold change was -0.046 in experiment [1]; -0.287 in experiment [2]; 0.218 in experiment [3]; -0.072 in experiment [4]; 0.132 in the experiment with Nexturastat A; 0.087 with vemurafenib. The log2 fold change was -0.02 in experiment [5], 0.031 in experiment [6], 0.126 in the experiment with givinostat and 0.126 with barasertib.
As to B4GALNT1 (UniProt Q00973), the log2 fold change in experiment [1] was 0.075; in experiment [2], -0.028; in [3] it was -0.109; in experiment [4], 0.005; in the experiment with Nexturastat A, 0.096; with vemurafenib, -0.172. In addition, the log2 fold change was -0.044 in [5], -0.028 in [6], -0.123 in the experiment with givinostat and 0.104 with barasertib.
In the case of AIF1 (UniProt P55008), the log2 fold change in experiment [1] was -0.042; in experiment [2] it was -0.039; in [3], -0.056; with Nexturastat A it was 0.048; with vemurafenib, -0.112; in [5] it was 0. The log2 fold change was -0.057 with givinostat and -0.102 with barasertib.
As for ADPRH (UniProt P54922), the log2 fold change in [1] was 0.014; in experiment [2], -0.008; in [3], -0.002; in experiment [4], -0.134; in the experiment with Nexturastat A, 0.015; with vemurafenib, 0.071. Besides, the log2 fold change in experiment [5] was -0.037; in experiment [6], -0.005; in the experiment with givinostat, 0.025; with barasertib, -0.036.
ASS1 (UniProt P00966): the log2 fold change in experiment [1] is -0.073; in experiment [2], -0.015; in experiment [3] it was -0.06; with Nexturastat A, 0.023; in the experiment with vemurafenib, -0.042; in experiment [5] it was 0.003. The log2 fold change in experiment [6] is 0.004; in the experiment with givinostat, 0.031; with barasertib, -0.063.
As for AMD1 (UniProt P17707), the log2 fold change is 0.013 in experiment [1]; -0.142 in experiment [2]; 0.049 in experiment [3]; 0.078 in experiment [4]; -0.048 with Nexturastat A; -0.126 with vemurafenib. Besides, the log2 fold change in experiment [5] was 0.041; in [6], -0.027; with givinostat it was 0.07; with barasertib, 0.016.
For the target BZW2 (UniProt Q9Y6E2), the log2 fold change was 0.009 in [1]; -0.007 in [2]; 0.043 in experiment [3]; 0.062 in experiment [4]; -0.034 with Nexturastat A; 0.012 with vemurafenib. The log2 fold change in experiment [5] was 0.058; in [6], -0.025; with givinostat, 0.011; with barasertib, 0.044.
APOBEC3G (UniProt Q9HC16): the log2 fold change was -0.019 in experiment [1]; 0.069 in [2]; -0.064 in experiment [3]; -0.014 in [4]; 0.172 with Nexturastat A; 0.069 in the experiment with vemurafenib. Further, the log2 fold change in experiment [5] was -0.083; in [6], 0.051; with givinostat, 0.129; in the experiment with barasertib it was 0.019.
Regarding ANK2 (UniProt Q01484), the log2 fold change in [1] is -0.11; in [2], -0.031; in experiment [3], 0.019; in [4], 0.026; in the experiment with vemurafenib, -0.026; in [5], 0.012. Further, the log2 fold change is 0.053 in [6], -0.047 with givinostat and 0.031 with barasertib.

The values are drawn from the supplement of paper PMC10849652.
